# Screening results deposited in PubChem BioAssay by National Center for Advancing Translational Sciences (NCATS).
# CBFb-RUNX1 inh – qHTS Assay for Compounds Blocking the Interaction Between CBF-beta and RUNX1 for the Treatment of Acute Myeloid Leukemia; Runt-related transcription factor 1 (Homo sapiens) + Core-binding factor subunit beta …; AlphaScreen CBFb-His/RUNX1-biotin binding, biochemical; Potency, µM (titrated, usually from 59.8 µM), inactives show top-dose activity, negative = inhibition, usual class: inhibitors; 230,000 tested, under 10 active; note: % of control where 0% means no effect
#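 Inhibition was taken as any reduction in AlphaScreen signal from the CBF-beta–RUNX1 pair (His and biotin tags, 30 nM each), measured after compound (15 min) and bead (90 min) incubations at room temperature.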
# HTT aggregate – qHTS Multiplex Assay to Identify Dual Action Probes in a Cell Model of Huntington: Aggregate Formation (GFP). AID 1688, 2009. 220,000 tested, 1.1% active. PC12 HttQ103-GFP aggregates, Acumen cytometry, 40 h. Potency, µM (titrated, usually from 46.1 µM), for the others: top-dose activity change, negative = inhibition, usual class: inhibitors; note: potency is the fitted concentration of half-maximal effect; % is set by controls: 0 for no effect and ±100 for the full control effect; nearly all actives have a fitted effect of over 60% in size
#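 Quantitative HTS on tebufenozide-induced (100 nM) PC12 cells stably expressing polyQ103 Huntingtin exon 1–GFP. Reduction of bright GFP aggregates, detected by laser scanning cytometry after lysis, identified actives across the titration.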
# PNC inhibitor – High Content Assay for Compounds that inhibit the Assembly of the Perinucleolar Compartment | activity change (PNC), negative = inhibition, % at 10 µM | AID 2417, 2010 | PC3M PTB-GFP, PNC prevalence imaging, 16 h; active compounds read low | 140,000 tested, 3.1% active;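 active = readout at or below -70, meaning at least 70% loss of cells showing the perinucleolar compartment, a nuclear body marking cancer cells; inconclusive = readout between -30 and a set limit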;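 note: plate controls were DMSO wells for no effect and camptothecin positive control wells for full effect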
#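 Read-out is percentage of cells bearing a perinucleolar compartment, from automated 20x imaging of fixed, Hoechst-stained PC3M PTB-GFP cells. Cells were seeded 4 h, then exposed 16 h to compound (23 nl of library stock) in duplicate plates.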
# HPGD block – qHTS Assay for Inhibitors of HPGD (15-Hydroxyprostaglandin Dehydrogenase). purified HPGD, NADH fluorescence kinetic, PGE2 substrate. Potency, µM, for the others: at the highest dose activity change, negative = inhibition, hits mostly inhibitors. 150,000 tested, 4.3% active. AID 894, 2007; active = well fitted inhibition curve with a large enough effect, not every such curve was filed as active; inconclusive = small, poorly fitted or top-dose-only effect, or another doubt; inactive = no such curve, though single readings can be large or run the other way; note: potency is the fitted concentration of half-maximal effect; % is set by controls: 0 for no effect and ±100 for the full control effect
# Target sequence (P15428 whole entry, looked up): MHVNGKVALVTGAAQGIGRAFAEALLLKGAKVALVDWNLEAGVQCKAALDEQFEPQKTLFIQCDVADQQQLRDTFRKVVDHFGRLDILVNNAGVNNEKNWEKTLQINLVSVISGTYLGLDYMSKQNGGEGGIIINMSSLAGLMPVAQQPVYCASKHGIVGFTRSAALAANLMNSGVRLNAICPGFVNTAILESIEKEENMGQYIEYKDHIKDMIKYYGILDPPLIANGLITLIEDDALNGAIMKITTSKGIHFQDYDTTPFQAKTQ
#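 20 nM HPGD preincubated 15 min at room temperature with compound in 50 mM Tris-HCl pH 8, 0.01% Tween 20. Started with 1 mM NAD+ and 30 uM prostaglandin E2; NADH fluorescence (360/450 nm) read 5 times over 30-s intervals, last minus first.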
# HTT ATP protect – qHTS Multiplex Assay to Identify Dual Action Probes in a Cell Model of Huntington: Cytoprotection (ATP); Potency, µM (doses to about 56.4 µM), without a hit: cytoprotection (ATP increase), actives largely listed as activators; 230,000 tested, 0.14% active; PC12 HTT-Q103 induced, cytoprotection, ATP luminescence, 40 h; note: potency is the fitted concentration of half-maximal effect; % of control where 0% means no effect; nearly all actives have a fitted effect of over 45% in size
#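 Quantitative HTS on tebufenozide-induced (100 nM) PC12 cells expressing HTTQ103 exon 1–GFP; compounds tested as a concentration series; survival measured via cellular ATP.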
# ALDH1A1 block – qHTS Assay for Inhibitors of Aldehyde Dehydrogenase 1 (ALDH1A1). Aldehyde dehydrogenase 1A1 (Homo sapiens), P00352. Purified ALDH1A1, NADH fluorescence, propionaldehyde substrate. Potency, µM (highest dose often 75.3 µM), inactives show at the top dose activity, negative = inhibition, most hits filed as inhibitors. 220,000 tested, 7.3% active; active = well fitted inhibition curve with a large enough effect, not every such curve was filed as active; inconclusive = small, poorly fitted or top-dose-only effect, or another doubt; inactive = no such curve, though single readings can be large or run the other way;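 note: potency is the fitted concentration of half-maximal effect; plate controls were no enzyme wells and a reference inhibitor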
# Target sequence (P00352 whole entry, looked up): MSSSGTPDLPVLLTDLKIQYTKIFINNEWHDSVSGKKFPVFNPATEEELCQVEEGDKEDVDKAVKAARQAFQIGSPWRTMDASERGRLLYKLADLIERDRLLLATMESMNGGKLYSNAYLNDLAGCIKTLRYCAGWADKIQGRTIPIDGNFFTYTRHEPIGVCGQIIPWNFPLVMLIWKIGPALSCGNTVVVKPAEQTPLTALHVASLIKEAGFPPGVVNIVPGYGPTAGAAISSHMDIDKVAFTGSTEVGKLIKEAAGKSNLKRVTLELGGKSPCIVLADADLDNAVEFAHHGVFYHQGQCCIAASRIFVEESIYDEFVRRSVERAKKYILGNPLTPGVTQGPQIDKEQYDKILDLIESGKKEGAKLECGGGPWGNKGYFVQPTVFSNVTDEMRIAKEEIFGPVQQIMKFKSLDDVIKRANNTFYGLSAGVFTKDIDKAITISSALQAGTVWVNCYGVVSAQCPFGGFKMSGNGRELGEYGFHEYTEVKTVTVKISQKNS
# * marks the source's active call; other numbers are inactive results; u = inconclusive; x = not tested or not shown; ! = not active in a repeat; [ ] = dose if it differs, or a comment. An excerpt weighted towards active compounds, which were near 11% of everything screened. Unless noted, calls come from the whole dose curve; as a rule, active = well fitted curve in the direction sought with a large enough effect; inconclusive = small, poorly fitted or top-dose-only effect, or another doubt; inactive = no such curve, though single readings can be large; an effect the other way counts as inactive or inconclusive.
SMILES,CBFb-RUNX1 inh,HTT aggregate,PNC inhibitor,HPGD block,HTT ATP protect,ALDH1A1 block
Cc1ccc(NC(=S)N/N=C/c2c(Cl)cccc2Cl)c(C)c1,-15.1%,u,-98.3*,-16.1%,-15.8%[1.9 µM],-5.2%
CN(C)C(=O)c1ccc(-c2ccc3ncnc(N4CCOCC4)c3c2)cc1,x,x,x,x,-89.1%,-12.8%
COc1c2c(c3c(c1CCC(=O)O)OC(C)(C)C=C3)OC(C)(C)C=C2,x,x,x,0.0%,-12.8%[10 µM],20.1%[13.5 µM]
COc1cc2c3c(c1)C(C)=CC(C)(C)N3C(=O)C2=O,-11.3%,-4.3%[9.22 µM],x,x,-52.4%[10 µM],3.55µM*
COC(=O)CN1C(=O)C2(C(C#N)=C(N)Oc3c2c(C)nn3-c2ccccc2)c2ccccc21 (stereo not drawn),-3.7%,9.9%,288.9,-13.0%,11.4%[10 µM],0.141µM*
COC(=O)c1ccc(C(NC(=O)OCc2ccccc2)/C(F)=C/[C@@H](C)C(=O)N[C@@H](CO)Cc2ccccc2)cc1 (stereo partly drawn),3.6%,x,x,-7.6%,-13.0%,-5.7%
CO[C@@H]1COC(=O)CC=C[C@@H](C)[C@@H]2C=C[C@H](O)[C@@H](COC(=O)[C@H](C)NC(=O)CC=C[C@H]1C)O2,12.0%[13.1 µM],x,x,x,1.6%[10 µM],0.8%[13.5 µM]
CCOC(=O)c1ccc(NC(=O)CSc2nc3sc(C(=O)O)c(C)c3c(=O)[nH]2)cc1,3.8%,14.2%,x,x,-24.2%,14.1µM*
COc1cccc(CNC(=O)C(=O)NCCc2ccc(OC)c(OC)c2)c1,4.9%,5.9%,-1.0,-12.5%,1.7%[0.074 µM],u
Cc1c2c(nc3c(C(=O)NC4CC4)cnn13)CCCC2,3.1%,26.8%,13.6,20µM*,-24.1%,-1.7%
O=C(Nc1nccs1)c1ccc(COc2ccccc2Br)o1,6.0%,u,-87.7*,-24.6%,-4.4%[10 µM],2.1%
CCc1c(C(=O)NC2CCCC2)csc1C,7.6%,32.9%,-99.4*,14.1µM*,44.0%[10 µM],-2.0%
CCOC(=O)N1CCC(N2Cc3cccc(C(=O)Nc4ccc(CC)cc4)c3C2=O)CC1,0.7%,13.0%,-107.5*,-14.0%,-7.5%,129.6%
Oc1c(C(O)(c2ccccc2)c2ccc3ccccc3c2O)ccc2ccccc12,x,x,x,u,15.9%[10 µM],-5.7%[13.5 µM]
COc1ccc(C(=S)N2CCCCCC2)cc1,-5.0%,-26.7%,u,15.8µM*,2.5%[10 µM],u
O=S(=O)(c1ccc(Cl)c(Cl)c1)c1snnc1-c1ccccc1,-1.4%,u,-5.7,-16.6%,-91.9%,-6.3%
Nn1c(Cc2cccc3ccccc23)nnc1SCc1c(Cl)cccc1Cl,29.6%,-0.2%,-9.8,7.94µM*,-40.2%[10 µM],u
O=C(NNC(=S)Nc1ccc(Br)cc1Cl)c1ccncc1,-11.4%,10.4%,u,-19.5%,3.0%[10 µM],17.8µM*
COc1ccc(/C=N/NC(=O)CNc2ccc(Br)cc2)c(C(=O)O)c1OC,-3.6%,-8.7%,x,x,-5.4%,-7.8%
Cc1ccc(NC(=O)c2cc(N3C(=O)C4CC=CCC4C3=O)ccc2N2CCCCC2)cc1 (stereo not drawn),2.2%,-13.1%,66.0,u,-6.6%,u
CCOC(=O)N1CCN(/[N+]([O-])=N/Oc2ccc([N+](=O)[O-])cc2[N+](=O)[O-])CC1,2.8%,x,x,x,x,x
CC1(C)OC(c2ccccc2)=C/C(=C/C=Nc2ccccc2)O1,-7.8%,u,-23.7,-13.3%,-15.1%[10 µM],4.47µM*
CCOC(=O)C1(CCCc2ccccc2)CCN(C(=O)CCc2cnccn2)CC1,12.3%,-0.3%[9.22 µM],x,x,5.4%[10 µM],3.98µM*
CC1CCCN(c2nc3ccccc3nc2C(C#N)S(=O)(=O)c2ccccc2)C1 (stereo not drawn),-1.8%,-28.4%,-15.2,-8.3%,-65.4%,u
CCC(=O)OC1C2CC3=C4CC(=O)OC(c5ccoc5)[C@]4(C)CCC3[C@@](C)(C2=O)C(CC(=O)OC)C1(C)C (stereo partly drawn),10.4%,x,x,-7.5%,-13.6%,7.8%
SMILES,CBFb-RUNX1 inh,HTT aggregate,PNC inhibitor,HPGD block,HTT ATP protect,ALDH1A1 block
Cc1ccc(NC(=O)C(c2ccc(Cl)cc2Cl)N2CCCC2)cc1 (stereo not drawn),4.3%,12.4%,57.5,1.7%,-8.1%[1.9 µM],8.3%
O=C(COc1ccc(Cl)cc1Cl)Nn1c(=S)[nH]c2ncccc2c1=O,-1.2%,-1.1%,u,28.2µM*,-19.5%[10 µM],-12.5%
O=C(Cc1ccccc1)c1nc2ccccc2s1,-20.7%,17.1%,-2.1,22.4µM*,14.0%[10 µM],-0.8%
CCN(CC)S(=O)(=O)c1ccc(Cl)c(NC(=O)c2ccc(C#N)cc2)c1,-8.9%,-6.4%,-97.0*,1.9%,6.5%[10 µM],u
NS(=O)(=O)c1ccc(N=Nc2c(-c3ccccc3)[nH]n(-c3nc(-c4ccccc4)cs3)c2=O)cc1,-11.7%,5.62µM*,u,-6.6%,21.7%[10 µM],3.9%
O=C(CNS(=O)(=O)c1cccc2nsnc12)NC1CCCCC1,1.0%,-12.9%,-111.0*,-13.0%,13.1%,2.7%
N#C/C(=C\c1cccc(OC(=O)c2cccs2)c1)C(N)=O,u,-9.8%,u,25.1µM*,-23.0%[0.074 µM],-5.5%
Cc1ccc2c(C)nc(Nc3nc(CSc4nnnn4-c4ccccc4)cc(=O)[nH]3)nc2c1,3.8%,u,u,-23.7%,10.5%[10 µM],3.98µM*
CC1=CC(C)(C)NC(=S)N1c1cccc2cc(S(=O)(=O)O)ccc12,-4.9%,-9.3%[9.22 µM],x,x,-0.3%[10 µM],28.2µM*
CC1(C)S[C@@H]2[C@H](NC(=O)COc3ccccc3)C(=O)N2[C@H]1C(=O)O,-6.0%,5.2%,x,-9.1%,u,0.1%
Cc1ccc(S(=O)(=O)c2cccc(S(=O)(=O)N3CCCC3)c2)cc1S(=O)(=O)N1CCCC1,7.5%,u,-21.1,-5.6%,-8.5%,u
COc1ccc(CCNC(=O)C2CCN(S(=O)(=O)N3CCCCCC3)CC2)cc1OC,-1.9%,17.0%,-6.5,-7.1%,-1.9%,7.94µM*
O=C(CCS(=O)(=O)c1cccc2nsnc12)N1CCN(C(=O)c2ccco2)CC1,0.0%,25.0%,-3.2,-8.3%,-4.0%[1.9 µM],25.1µM*
COc1c(O)cc2oc3cc(O)c(CC=C(C)C)c(O)c3c(=O)c2c1CC=C(C)C,-3.4%[21.7 µM],x,x,28.2µM*!,-9.7%[1.9 µM],-1.8%
COc1cc(C(C(=O)NC(C)(C)C)N(Cc2ccc3c(c2)OCO3)C(=O)c2cnccn2)cc(OC)c1OC (stereo not drawn),-2.7%,6.7%,-21.2,-10.1%,-3.8%,-4.4%
CC(C)C(c1nnnn1C1CCCC1)N1CCc2ccccc21 (stereo not drawn),-3.2%,1.9%,40.2,-11.0%,-10.9%,u
C[C@@H]1CN2[C@H](c3ccc(Br)cc3)[C@H](C)CC[C@H]2C(=O)O1,-1.8%[13.1 µM],x,x,x,-35.2%[10 µM],u
Cc1cccc(CNc2ncncc2-c2ccccc2C(F)(F)F)c1,x,x,x,-7.8%,-0.1%,u
